Screens from PubChem.
Pol iota inh: DNA polymerase iota (human) inhibition. Q9UNA4. actives 1% (n = 390,000). Potency, µM (top dose mostly 115 µM), for the others: at the highest dose activity, negative = inhibition, most hits filed as inhibitors. Pol iota fluorescent replication assay, 10 min. AID 588590; note: potency is the fitted concentration of half-maximal effect
Target sequence (Q9UNA4 whole entry, looked up): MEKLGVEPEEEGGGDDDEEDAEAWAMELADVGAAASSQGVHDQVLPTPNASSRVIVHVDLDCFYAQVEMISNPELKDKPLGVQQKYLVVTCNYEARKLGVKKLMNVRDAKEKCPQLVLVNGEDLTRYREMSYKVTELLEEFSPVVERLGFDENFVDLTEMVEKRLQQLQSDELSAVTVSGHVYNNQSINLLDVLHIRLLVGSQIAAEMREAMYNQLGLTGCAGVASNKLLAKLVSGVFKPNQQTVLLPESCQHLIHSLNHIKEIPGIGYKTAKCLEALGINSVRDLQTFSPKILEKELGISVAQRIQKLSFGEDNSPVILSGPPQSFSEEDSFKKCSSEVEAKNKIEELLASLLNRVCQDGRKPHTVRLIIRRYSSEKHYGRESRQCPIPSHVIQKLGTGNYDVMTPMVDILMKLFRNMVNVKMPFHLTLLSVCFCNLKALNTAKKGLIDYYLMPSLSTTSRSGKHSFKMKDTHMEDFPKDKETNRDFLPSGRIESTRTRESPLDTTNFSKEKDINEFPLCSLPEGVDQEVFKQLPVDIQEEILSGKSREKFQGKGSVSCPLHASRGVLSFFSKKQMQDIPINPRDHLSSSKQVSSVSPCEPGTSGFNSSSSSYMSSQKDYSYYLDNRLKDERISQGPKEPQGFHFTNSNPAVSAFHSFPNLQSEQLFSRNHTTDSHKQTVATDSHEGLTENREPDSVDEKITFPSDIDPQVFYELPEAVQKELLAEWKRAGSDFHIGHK
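Pol iota at 10 nM preincubated 15 min with compounds at room temperature; reaction started with fluorescent substrate, 50 nM final. Fluorescence read kinetically at 0 and 10 min; buffer-only wells as negative control.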
Pol beta inh: blocks human DNA polymerase beta activity | Potency, µM (series often up to 114 µM), for inactives: at the top dose activity change, negative = inhibition, usual class: inhibitors | actives 1.3% (n = 340,000) | Pol beta primer extension/strand displacement, fluorescence kinetic; note: potency is the fitted concentration of half-maximal effect; % is set by controls: 0 for no effect and ±100 for the full control effect
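Kinetic readout of DNA synthesis with strand displacement by Pol beta. Compound and 10 nM enzyme sit 15 min at room temperature; 50 nM substrate starts the reaction, read immediately and at 10 min.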
ALOX12 inh: inhibitors of human 12S-lipoxygenase ALOX12; actives 1.1% (n = 580,000); purified 12hLO, xylenol orange hydroperoxide absorbance; Potency, µM (highest dose often 108 µM), for inactives: top-dose activity change, negative = inhibition, most hits filed as inhibitors; note: potency is the fitted concentration of half-maximal effect; % is set by controls: 0 for no effect and ±100 for the full control effect
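Purified human 12hLO at 150 nM in 25 mM Hepes, 0.01% Triton X-100, pH 7.0, preincubated 15 min at room temperature with compound. Reaction started with 40 uM arachidonic acid, 30 min at room temperature. Hydroperoxide measured by Fe-xylenol orange, 573/405 nm absorbance ratio.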
PI5P4Ka inh: PI5P4K alpha (human) kinase inhibition; P48426; PI5P4Kalpha enzyme, ADP-Glo luminescence, 60 min; stronger effect = lower value; max response, %; actives 1.2% (n = 330,000); AID 652105; active = max response of -50% or lower; inconclusive = between -30% and -50%; inactive = -30% or higher; note: value at the top dose of about 77 µM; % is set by controls: 0 for no effect and ±100 for the full control effect
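Compounds were pin-transferred onto PI5P4Kalpha and substrate in HEPES pH 7.4 buffer with EGTA, CHAPS and 5% DMSO. ATP (5 microM final) started the reaction, which ran 60 minutes at room temperature before ADP-Glo detection.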
Pol kappa inh: inhibitors of human DNA polymerase kappa; Potency, µM (highest dose often 107 µM), inactives show at the highest dose activity, negative = inhibition, most hits filed as inhibitors; purified Pol kappa, fluorescent DNA synthesis assay, 10 min; Q9UBT6; actives 0.53% (n = 400,000); note: potency is the fitted concentration of half-maximal effect; % is set by controls: 0 for no effect and ±100 for the full control effect
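10 nM Pol kappa was preincubated with compounds for 15 min at room temperature. Reaction started with 50 nM (final) substrate. Fluorescence read kinetically at 0 and 10 min.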
POLH inh: DNA polymerase eta (human) inhibition; Q9Y253; recombinant Pol eta, fluorescent DNA replication assay; Potency, µM (highest dose often 114 µM), without a hit: at the top dose activity change, negative = inhibition, most hits filed as inhibitors; actives 1.2% (n = 390,000); note: potency is the fitted concentration of half-maximal effect; % is set by controls: 0 for no effect and ±100 for the full control effect
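Pol eta (10 nM) was preincubated with compounds for 15 min at room temperature, after which fluorescent replication substrate (50 nM final) was added to start the reaction. Fluorescence was read kinetically at 0 and 10 min.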
* = called active by the depositor; [ ] = another dose, or the depositor's remark. In the library only some 2.9% were active in any assay of this set; here they are far more common. Unless noted, calls come from the whole dose curve; as a rule, active = well fitted inhibition curve with a large enough effect; inconclusive = small, poorly fitted or top-dose-only effect, or another doubt; inactive = no such curve, though single readings can be large or run the other way.

For Cc1cccc(C(=O)NC(=S)NNC(=O)Cc2ccccc2)c1 the results were Pol iota inh 70%, Pol beta inh 19%, ALOX12 inh 45µM*, PI5P4Ka inh -5, Pol kappa inh -12% and POLH inh -14%.
Screening COCCn1c(SCC(=O)Nc2cccnc2Cl)nc2cc(Cl)ccc2c1=O returned Pol iota inh 9%, ALOX12 inh 179%, PI5P4Ka inh 7, Pol kappa inh -13% and POLH inh -1%.
Screening COCCn1nc(C(=O)NCC(c2ccccc2)N2CCCC2)ccc1=O (centres undefined) returned ALOX12 inh -49%.
`C/C(=N\NC(=O)c1cc(O)ccc1O)c1cccc(NC(=O)c2ccc(Cl)cc2)c1` gave Pol iota inh 20µM*, Pol beta inh 45µM*, ALOX12 inh inconclusive, PI5P4Ka inh -82*, Pol kappa inh 50µM* and POLH inh 22µM*.
Screening CCSS(=O)(=O)c1cccc2cccnc12 returned Pol iota inh -2%, Pol beta inh 1%, ALOX12 inh inconclusive, PI5P4Ka inh -84*, Pol kappa inh -6% and POLH inh 0%.
Screening O=C(NNC(=O)C1C2CCCCC21)c1coc(=O)c(Br)c1 (centres undefined) returned Pol iota inh 45µM*, Pol beta inh inconclusive, ALOX12 inh -22%, PI5P4Ka inh inconclusive, Pol kappa inh inconclusive and POLH inh 50µM*.
For COc1ccc(C2=NOC(C(=O)Nc3ccc(C(C)=O)cc3)C2)cc1OC (centres undefined) the results were Pol iota inh 22%, Pol beta inh 15%, ALOX12 inh 6%, Pol kappa inh -9% and POLH inh -3%.
Cc1[nH]c(=O)c(C(=O)/C=C/c2ccccc2F)c2c1CCCC2 was read as Pol iota inh 18µM*, Pol beta inh -1%, ALOX12 inh -6%, Pol kappa inh -9% and POLH inh inconclusive.
Screening Cc1ccccc1CNC[C@H]1Cn2cc(-c3ccccc3)nc2CO1 returned ALOX12 inh 25%[176 µM].
`CCn1c(SCC(=O)Nc2sccc2C(N)=O)nnc1C1CC1` gave Pol iota inh 56µM*, ALOX12 inh 184%, PI5P4Ka inh inconclusive, Pol kappa inh inconclusive and POLH inh -9%.
For O=C1CCN(C(=O)C2(c3ccccc3)CC2)CCCOCCN1 the results were ALOX12 inh 2%.
For COc1ccc(/C=N/Nc2nnc(C)n2N)cc1OC the results were Pol iota inh 11µM*, Pol beta inh -27%, ALOX12 inh 41%, PI5P4Ka inh 0, Pol kappa inh -21% and POLH inh -17%.
`N#Cc1nc(-c2ccccc2F)oc1NCCCN1CCOCC1` gave ALOX12 inh 7%.
Screening O=c1[nH]c2cc3c(cc2cc1CN(Cc1cccs1)Cc1nnnn1Cc1ccco1)OCCO3 returned Pol iota inh inconclusive, Pol beta inh 32µM*, ALOX12 inh inconclusive, PI5P4Ka inh -83*, Pol kappa inh 25µM* and POLH inh 18µM*.
Screening O=C(CN1C(=O)NC(c2ccc(Cl)cc2)C2=C1COC2=O)Nc1cccc(Br)c1 (centres undefined) returned ALOX12 inh 10µM*.
`COc1ccc(-c2cnc3[nH]cc(CC(=O)N4CCN(c5ccccn5)CC4)c3c2)cc1` gave ALOX12 inh 3%[176 µM].
Screening CC(C)(C)[C@@H]1C=C(C(=O)N2CCOCC2)O[C@H](OCc2ccc(CO)cc2)C1 returned Pol iota inh -11%, Pol beta inh 14%, ALOX12 inh 11%, PI5P4Ka inh 1, Pol kappa inh -1% and POLH inh -14%.
`N=C1S/C(=C\c2ccco2)C(=O)N1c1ccc2c(c1)OCO2` gave Pol iota inh 325%, Pol beta inh 20µM*, ALOX12 inh inconclusive, PI5P4Ka inh inconclusive, Pol kappa inh inconclusive and POLH inh 35µM*.
`COc1ccc(S(=O)(=O)N(Cc2ccccc2)c2ccccc2C(=O)Nc2ccccc2C(=O)NCc2ccco2)cc1` gave Pol iota inh -5%, Pol beta inh 89µM*, ALOX12 inh -2%, PI5P4Ka inh 13, Pol kappa inh -20% and POLH inh -19%.
Screening Cc1ccc(N2C(=O)CSC2=S)cc1C returned Pol iota inh -4%, Pol beta inh 23%, ALOX12 inh 35%, PI5P4Ka inh 7, Pol kappa inh 2% and POLH inh -20%.
`C[N+]1(CC[N+]2(C)CCCCC2)CCCCC1` gave ALOX12 inh 4µM*.
Screening CCN(C(=O)CSc1nc2cc(C(=O)O)ccc2c(=O)n1Cc1ccccc1)c1ccccc1 returned Pol iota inh 16%, Pol beta inh -2%, PI5P4Ka inh -53*, Pol kappa inh -4% and POLH inh -1%.
Cc1ccc(Nc2n[nH]c(=S)s2)cc1F was read as Pol iota inh -3%, ALOX12 inh 40µM*, PI5P4Ka inh -76*, Pol kappa inh -10% and POLH inh -11%.
`COc1ccc(NC(=O)C2CC(c3c(F)cccc3Cl)=NO2)cc1OC` (centres undefined) gave Pol iota inh 26%, Pol beta inh 5%, ALOX12 inh 51%, PI5P4Ka inh 2, Pol kappa inh 6% and POLH inh 89µM*.
COC(=O)c1ccc(CSc2nnc(NC(=O)C3CC(=O)N(c4ccc5c(c4)OCCO5)C3)s2)cc1 (centres undefined) was read as Pol iota inh inconclusive, Pol beta inh 28µM*, ALOX12 inh -9%, PI5P4Ka inh inconclusive, Pol kappa inh -28% and POLH inh inconclusive.
Screening COc1ccccc1CNc1cc(-c2cccc(NS(C)(=O)=O)c2)ncn1 returned ALOX12 inh inconclusive and Pol kappa inh -6%[60.1 µM].
Screening COc1ccc(C)cc1NC(=O)CSc1ccc(-c2ccco2)nn1 returned Pol iota inh 32µM*, Pol beta inh -3%, ALOX12 inh 0%, PI5P4Ka inh inconclusive, Pol kappa inh inconclusive and POLH inh inconclusive.
`C=CCc1ccccc1OCCSc1nc(-c2ccccc2F)nc2cc(=O)[nH]n12` gave Pol iota inh inconclusive, Pol beta inh 10µM*, ALOX12 inh -24%, Pol kappa inh -39% and POLH inh inconclusive.
`COc1ccc(Nc2cccccc2=O)cc1` gave Pol iota inh 9%, Pol beta inh 27%, ALOX12 inh inconclusive, PI5P4Ka inh -2, Pol kappa inh -2% and POLH inh -12%.
